Reference: PubChem BioAssay (NCATS)
Inconclusive results are not listed. Calls of active or inactive are those of the source. Calls come from the whole dose curve; as a rule, active = well fitted curve in the direction sought with a large enough effect; inconclusive = small, poorly fitted or top-dose-only effect, or another doubt; inactive = no such curve, though single readings can be large; an effect the other way counts as inactive or inconclusive.

Legend:
[1] = qHTS of pediatric cancer cell lines to identify multiple opportunities for drug repurposing: Primary screen for OHS-50 cells (AID 1347103); note: nearly all actives have a fitted effect of over 40% in size; note: potency is the fitted concentration of half-maximal effect
In short: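 Cells (500-1,000/well) rested 5 h, then received compounds for 48 h; metabolically active cells were measured by CellTiter-Glo luminescence. Final concentrations spanned up to 46 µM (MIPE, 11-point) or 0.59 nM-46 µM (NPC, 8-point) in primary screens, 11-point in follow-ups.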

[2] = qHTS of pediatric cancer cell lines to identify multiple opportunities for drug repurposing: Primary screen for RD cells (AID 1347104); note: nearly all actives have a fitted effect of over 55% in size; note: potency is the fitted concentration of half-maximal effect
In short: (§1)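 Quantitative HTS format: each compound titrated (MIPE 11 points from 0.78 nM, NPC 8 points from 0.59 nM) onto cells plated 5 hours earlier. After 48 h at 37 degrees C, CellTiter-Glo luminescence was recorded.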

[3] = qHTS of pediatric cancer cell lines to identify multiple opportunities for drug repurposing: Primary screen for MG 63 (6-TG R) cells (AID 1347105); note: nearly all actives have a fitted effect of over 50% in size; note: potency is the fitted concentration of half-maximal effect
In short: as §1

[4] = qHTS of pediatric cancer cell lines to identify multiple opportunities for drug repurposing: Primary screen for control Hh wild type fibroblast cells (AID 1347106);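 note: series mostly up to about 46 µM; a drop in luminescence marks cytotoxicity and a rise apparent proliferation; nearly all actives have a fitted effect of over 55% in size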
In short: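 Viability after 48 h compound treatment at 37C, 500-1,000 cells/well, read as ATP luminescence with CellTiter-Glo. Primary screens used 11-point (MIPE, 0.78 nM-46 µM) or 8-point (NPC, 0.59 nM-46 µM) final concentrations; follow-up screens used 11-point dilutions.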

[5] = qHTS of pediatric cancer cell lines to identify multiple opportunities for drug repurposing: Primary screen for Rh30 cells (AID 1347107); note: series mostly up to about 46 µM; nearly all actives have a fitted effect of over 75% in size
In short: (§2)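 Cells (500-1,000/well) in growth media were settled 5 h at 37 degrees C, then given compounds for 48 h. Viability was read as CellTiter-Glo luminescence. Primary runs used MIPE at 11 points (0.78 nM-46 µM) and NPC at 8 points (0.59 nM-46 µM); follow-ups used 11 points.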

[6] = qHTS of pediatric cancer cell lines to identify multiple opportunities for drug repurposing: Primary screen for Rh41 cells (AID 1347108);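 note: series mostly up to about 46 µM; luminescence drop marks cytotoxic hits; nearly all actives have a fitted effect of over 70% in size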
In short: as §1

[7] = qHTS of pediatric cancer cell lines to identify multiple opportunities for drug repurposing: Confirmatory screen for NB1643 cells (AID 1347109); note: nearly all actives have a fitted effect of over 45% in size; note: potency is the fitted concentration of half-maximal effect
In short: as §2

[8] = qHTS of pediatric cancer cell lines to identify multiple opportunities for drug repurposing: Confirmatory screen for A673 cells (AID 1347110);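 note: cells exposed to compound for 48 h before the viability read; nearly all actives have a fitted effect of over 65% in size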; note: potency is the fitted concentration of half-maximal effect
In short: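 Viability was read as ATP luminescence (CellTiter-Glo) after 48 h of compound exposure at 37 C in A673 cells seeded at 500-1,000/well. Titrations reached 46 uM final, with 11 points in the confirmatory screen. Concentration-response curves were fitted directly.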

[9] = qHTS of pediatric cancer cell lines to identify multiple opportunities for drug repurposing: Confirmatory screen for SK-N-MC cells (AID 1347111);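 note: cells exposed to compound for 48 h before the readout; nearly all actives have a fitted effect of over 70% in size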; note: potency is the fitted concentration of half-maximal effect
In short: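 Metabolically active cells were quantified by ATP-dependent luminescence (CellTiter-Glo, 15 min at room temperature) following 48 h treatment. Cells had been plated at 500-1,000 per well and settled for 5 h beforehand.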

[10] = qHTS of pediatric cancer cell lines to identify multiple opportunities for drug repurposing: Confirmatory screen for BT-12 cells (AID 1347112); note: nearly all actives have a fitted effect of over 55% in size; note: potency is the fitted concentration of half-maximal effect
In short: as §2

[11] = qHTS of pediatric cancer cell lines to identify multiple opportunities for drug repurposing: Confirmatory screen for LAN-5 cells (AID 1347113); note: nearly all actives have a fitted effect of over 65% in size; note: potency is the fitted concentration of half-maximal effect
In short: as §2

[12] = qHTS of pediatric cancer cell lines to identify multiple opportunities for drug repurposing: Confirmatory screen for DAOY cells (AID 1347114); note: nearly all actives have a fitted effect of over 65% in size
In short: (§3)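 Viability measured as metabolically active cells via CellTiter-Glo luminescence following 48 hours of compound exposure, 11-point dilutions in confirmatory testing. 500-1,000 cells/well plated 5 hours before dosing; controls were DMSO and 2.3 µM bortezomib.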

[13] = qHTS of pediatric cancer cell lines to identify multiple opportunities for drug repurposing: Confirmatory screen for NB-EBc1 cells (AID 1347115);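 note: cells exposed to compound for 48 h before the viability read; nearly all actives have a fitted effect of over 45% in size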
In short: as §2

[14] = qHTS of pediatric cancer cell lines to identify multiple opportunities for drug repurposing: Confirmatory screen for SJ-GBM2 cells (AID 1347116); note: nearly all actives have a fitted effect of over 60% in size
In short: as §3

[15] = qHTS of pediatric cancer cell lines to identify multiple opportunities for drug repurposing: Confirmatory screen for BT-37 cells (AID 1347117); note: nearly all actives have a fitted effect of over 55% in size; note: potency is the fitted concentration of half-maximal effect
In short: as §2

[16] = qHTS of pediatric cancer cell lines to identify multiple opportunities for drug repurposing: Confirmatory screen for TC32 cells (AID 1347118);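 note: cells exposed to compound for 48 h before the read; nearly all actives have a fitted effect of over 65% in size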; note: potency is the fitted concentration of half-maximal effect
In short: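 qHTS, TC32, 48 h drug treatment, CellTiter-Glo luminescence as a proxy for metabolically active cells; primary top concentration 46 µM (MIPE 11-pt, NPC 8-pt); confirmatory 11-pt.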

[17] = qHTS of pediatric cancer cell lines to identify multiple opportunities for drug repurposing: Confirmatory screen for MG 63 (6-TG R) cells (AID 1347119); note: nearly all actives have a fitted effect of over 55% in size
In short: as §2

[18] = qHTS of pediatric cancer cell lines to identify multiple opportunities for drug repurposing: Confirmatory screen for control Hh wild type fibroblast cells (AID 1347121); note: nearly all actives have a fitted effect of over 70% in size
In short: as §2

[19] = qHTS of pediatric cancer cell lines to identify multiple opportunities for drug repurposing: Confirmatory screen for U-2 OS cells (AID 1347122); settings: outcome: dose series up to 45.9 µM; note: nearly all actives have a fitted effect of over 65% in size
In short: as §2

[20] = qHTS of pediatric cancer cell lines to identify multiple opportunities for drug repurposing: Confirmatory screen for Rh41 cells (AID 1347123); note: nearly all actives have a fitted effect of over 60% in size
In short: as §2

Measured: Potency

CC(C)(O)c1ccccc1CC[C@@H](SCC1(CC(=O)O)CC1)c1cccc(/C=C/c2ccc3ccc(Cl)cc3n2)c1
inactive: [1] | [2] | [3] | [4] | [5] | [6]

CC(C)(C)NCC(O)COc1ccc(NC(=O)NC2CCCCC2)cc1 (stereo not drawn)
inactive: [1] | [2] | [3] | [5] | [6]

CN1[C@@H]2CC[C@H]1CC(OC(=O)C(O)c1ccccc1)C2 (stereo partly drawn)
inactive: [1] | [2] | [3] | [5] | [6]

CC1(C)[C@@H]2CC[C@@]1(C)C(=O)C2
inactive: [1] | [2] | [3] | [5] | [6]

CC(=O)Oc1ccc(C2(c3ccc(OC(C)=O)cc3)C(=O)Nc3ccccc32)cc1
inactive: [2] | [5] | [6]
active: [1] 1.1 µM | [3] 0.168 µM

Cc1c(O)cccc1C(=O)N[C@@H](CSc1ccccc1)[C@H](O)CN1C[C@H]2CCCC[C@H]2C[C@H]1C(=O)NC(C)(C)C
inactive: [5]
active: [1] 24.6 µM | [2] 23.7 µM | [3] 26.6 µM

CSc1ccc2c(c1)N(CCC1CCCCN1C)c1ccccc1S2 (stereo not drawn)
inactive: [4]
active: [1] 17.4 µM | [2] 26.6 µM

O=C1NC(=O)[C@@]2(CCOc3ccc(F)cc32)N1
inactive: [1] | [2] | [3] | [5] | [6]

OC[C@H]1O[C@@H](O[C@@H]2[C@@H](CO)O[C@](O)(CO)[C@H]2O)[C@H](O)[C@@H](O)[C@H]1O
inactive: [1] | [2] | [3] | [5] | [6]

CC(=O)OCC(=O)[C@@]1(O)CC[C@H]2[C@@H]3CCC4=CC(=O)CC[C@]4(C)[C@H]3C(=O)C[C@@]21C
inactive: [1] | [2] | [3] | [4] | [5] | [6]

CC/C=C(\C(=O)N[C@@H]1C(=O)N2C(C(=O)OCOC(=O)C(C)(C)C)=C(COC(N)=O)CS[C@H]12)c1csc(N)n1
inactive: [1] | [2] | [3] | [4] | [5] | [6]

NC(=O)NC(=O)Cc1ccccc1
inactive: [1] | [2] | [3] | [5] | [6]

CN1CCC[C@@H]1Cc1c[nH]c2ccc(CCS(=O)(=O)c3ccccc3)cc12
inactive: [1] | [2] | [4] | [5]

CCCCC/C(C=O)=C\c1ccccc1
active: [1] 0.001 µM | [7] 7.37 µM | [8] 2.93 µM | [9] 9.27 µM | [10] 26.1 µM | [11] 5.22 µM | [15] 14.7 µM | [16] 6.57 µM
not listed: [20]
inactive: all other assays above

C[C@@H]1C[C@H]2[C@@H]3C[C@H](F)C4=CC(=O)C=C[C@]4(C)[C@@]3(F)[C@@H](O)C[C@]2(C)[C@@]1(O)C(=O)CO
active: [9] 13.1 µM | [16] 23.3 µM
not listed: [11]
inactive: all other assays above

COc1ccc(S(=O)(=O)Nc2nnc(CC(C)C)s2)cc1
inactive: [1] | [2] | [3] | [5] | [6]

CCCOC(=O)c1ccccc1
inactive: [1] | [2] | [3] | [5] | [6]

CCCCc1ncc(/C=C(\Cc2cccs2)C(=O)O)n1Cc1ccc(C(=O)O)cc1
inactive: [1] | [2] | [4] | [5]

NS(=O)(=O)c1cc2c(cc1Cl)NC(CSCc1ccccc1)=NS2(=O)=O
inactive: [1] | [2] | [3] | [4] | [5] | [6]

COc1cc(C(=O)N2CCOCC2)cc(OC)c1OC
inactive: [1] | [2] | [3] | [5] | [6]

C[C@@H]1CCN(C(=O)[C@H](CCCN=C(N)N)NS(=O)(=O)c2cccc3c2NC[C@H](C)C3)[C@@H](C(=O)O)C1
inactive: [1] | [2] | [3] | [5] | [6]

Cc1cc(O)cc2c1O[C@](C)(CCC[C@H](C)CCC[C@H](C)CCCC(C)C)CC2
inactive: [1] | [2] | [3] | [5] | [6]

O=C1N=C(O)CN1/N=C/c1ccc(-c2ccc([N+](=O)[O-])cc2)o1
not listed: [6] | [12] | [20]
inactive: all other assays above

Nc1ccc(S(=O)(=O)Nc2ccccc2)cc1
inactive: [1] | [2] | [3] | [5]

Cc1cccc(C)c1NC(=O)CN(CC(=O)O)CC(=O)O
inactive: [1] | [2] | [3] | [5] | [6]

O=S(=O)(O)c1cc(I)c(O)c2ncccc12
inactive: [1] | [2] | [3] | [5] | [6]
